# Shown are actives, neighbours in structure and some others; about 4.6% of the full set was active somewhere.
# ABHD5 PLIN5 PPI = ABHD5-PLIN5 protein interaction inhibition; Q00G26+Q8WTS1; Split G. princeps luciferase complementation, luminescence, 4 h; 0.78% of 360,000 active; inhibition, % at 4 µM;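 active = inhibition above the mean inhibition across every tested compound plus 3 SD, cut at about 22% in these data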;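 also: 0% = DMSO only wells and the 100% control is not disclosed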
# Target sequence (Q00G26 whole entry, looked up): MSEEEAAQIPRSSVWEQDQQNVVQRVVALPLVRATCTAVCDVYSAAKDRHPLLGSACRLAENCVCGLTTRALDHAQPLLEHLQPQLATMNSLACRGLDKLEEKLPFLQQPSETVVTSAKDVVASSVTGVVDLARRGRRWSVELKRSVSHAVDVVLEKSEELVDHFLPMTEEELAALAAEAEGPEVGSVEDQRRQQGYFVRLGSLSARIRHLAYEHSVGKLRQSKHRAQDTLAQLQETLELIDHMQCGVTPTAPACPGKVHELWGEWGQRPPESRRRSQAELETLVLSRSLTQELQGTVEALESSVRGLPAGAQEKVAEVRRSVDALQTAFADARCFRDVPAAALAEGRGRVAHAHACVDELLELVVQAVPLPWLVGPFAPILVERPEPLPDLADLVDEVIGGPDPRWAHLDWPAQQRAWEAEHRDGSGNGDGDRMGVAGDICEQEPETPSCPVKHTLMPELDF
# Target sequence (Q8WTS1 whole entry, looked up): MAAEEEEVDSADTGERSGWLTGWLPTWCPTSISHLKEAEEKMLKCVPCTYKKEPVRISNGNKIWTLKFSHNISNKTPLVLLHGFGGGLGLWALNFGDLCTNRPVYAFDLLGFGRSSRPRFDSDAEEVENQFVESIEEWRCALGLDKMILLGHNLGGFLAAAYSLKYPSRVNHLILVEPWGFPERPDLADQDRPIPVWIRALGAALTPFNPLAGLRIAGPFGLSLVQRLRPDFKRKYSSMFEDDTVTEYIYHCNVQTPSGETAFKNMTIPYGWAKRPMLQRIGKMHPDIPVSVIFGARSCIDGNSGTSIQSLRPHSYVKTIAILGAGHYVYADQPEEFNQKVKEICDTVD
# HIF-2a block = inhibitors of HIF-2a | 786-0 RCC cells HIF-2a reporter, luciferase luminescence, overnight | inhibition, % at 18.8 µM | 0.72% of 360,000 active;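 active = inhibition of the luminescence signal of 40% or more relative to plate controls, in a single-dose primary screen at 18.75 µM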
# Peg3 prom inh = Peg3 promoter activity inhibition | HeLa PEG-Prom luciferase reporter, luminescence, overnight | inhibition, % at 20 µM | 1.7% of 360,000 active | AID 588405;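 active = inhibition of at least 50% at 20 µM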
# CF NFkB block = inhibitors of cystic fibrosis induced NF-kB; AID 588850; inhibition, % at 5 µM; KKLEB NF-kB-GFP reporter, PAF-induced, GFP fluorescence overnight; 0.86% of 360,000 active;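 active = at least 50% inhibition at 5 µM, scaled per plate between neutral and stimulator controls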;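 also: PAF is a Pseudomonas aeruginosa culture filtrate used as stimulus; plate controls were PAF-stimulated DMSO wells for no effect and unstimulated DMSO wells for full effect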
# KKLEB tox = counter-screen for CF NF-kB inhibitors: cytotoxicity; AID 602141; KKLEB CF airway cells viability, ATPlite luminescence, overnight; hits give low values; cells stimulated with P. aeruginosa culture filtrate; 0.36% of 360,000 active; activity change (cytotoxicity), % at 5 µM;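 active = corrected activity change at or below -50% at 5 µM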
# Mdm2 MdmX PPI = human Mdm2/MdmX binding inhibition | 3% of 330,000 active | inhibition, % at 8 µM | SaOS-2 split-luciferase Mdm2/MdmX complementation, luminescence;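 active = inhibition of at least 50% at 8 µM in the primary screen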
# The depositor's hits bear a star; · = not tested or not shown.
SMILES,ABHD5 PLIN5 PPI,HIF-2a block,Peg3 prom inh,CF NFkB block,KKLEB tox,Mdm2 MdmX PPI
CN1CCN(c2c(/C=N/O)c3ccccc3n2C)CC1,-1,-8,-16,-8,-4,-16
COc1ccc(C(=O)c2sc(NC(C)C)nc2N)cc1OC,-8,-14,34,58*,-4,35
COc1ccc(CC(NC(C)=O)C(=O)NC2CCN(S(=O)(=O)c3ccc(NC(C)=O)cc3)CC2)cc1 (stereo not drawn),10,14,-4,-6,3,6
O=S(=O)(/N=C(/Nc1cccc2ccccc12)c1ccccc1)c1ccc(Br)cc1,-1,12,29,5,4,6
COC(=O)c1c(NC(=O)COC(=O)c2ccc(Cl)cc2[N+](=O)[O-])sc2c1CCCCC2,-2,5,71*,3,6,35
O=C(NCC1CCCO1)c1cccc(Br)c1 (stereo not drawn),-2,2,-17,5,2,6
Cc1ccc(C(=O)N2C(=S)C(c3ccc(F)cc3)=NC23CCN(C)CC3)cc1,-2,14,90*,-1,-2,14
Cc1ccc(NC(=O)Cn2nnc(C(=O)NCc3cccs3)c2N)cc1,-1,11,7,1,8,21
C[C@@H]1CN([C@@H](C)CO)C(=O)c2cc(NC(=O)c3ccccc3)ccc2O[C@@H](C)CCCCO[C@@H]1CN(C)S(=O)(=O)c1ccc(F)cc1,-5,3,0,5,2,·
Cc1ccc(C(C[N+](=O)[O-])c2c(-c3ccccc3O)[nH][nH]c2=O)cc1 (stereo not drawn),-20,-21,96*,28,-10,32
CCOC(=O)C(CC)n1cnc2c(nnn2-c2ccc(F)cc2)c1=O (stereo not drawn),0,-16,-4,5,-7,-19
Cc1noc(C)c1NC(=O)N(C)C[C@H]1Oc2ccc(NC(=O)Nc3ccccc3)cc2C(=O)N([C@H](C)CO)C[C@@H]1C,-2,5,-6,-1,-13,9
CN(C)CCCNc1nc2cc(-c3cccc(Cl)c3)sc2c(=O)n1C,10,-54,91*,-43,-9,·
Cc1ccc(C)c(N2N=C(C(=O)Nc3ccccc3N3CCOCC3)CCC2=O)c1,-2,9,67*,8,-8,12
Nc1c(N(CCC2=CCCCC2)C(=O)COc2ccc(F)cc2Cl)c(=O)[nH]c(=O)n1Cc1ccccc1,3,-3,106*,38,-36,·
CN(C)CC(O)c1ccc(C=Cc2ccc(Cl)cc2)cc1 (stereo not drawn),12,-263,104*,36,-13,·
COc1ccc(C2=NOC(C(=O)Nc3ccc4c(c3)OCCO4)C2)cc1OC (stereo not drawn),3,16,-2,8,-13,17
COCCCNC(=O)C1CCC(CNS(=O)(=O)c2ccc3c(c2)CC(C)N3C(=O)C2CC2)CC1 (stereo not drawn),3,9,0,25,-7,17
COc1ccc(NC(=O)C2CCN(S(=O)(=O)c3ccc4c(c3)CC(C)N4C(C)=O)CC2)c(OC)c1 (stereo not drawn),3,12,10,-7,1,28
Nc1cccc(-c2nc3cc(S(=O)(=O)c4ccc5oc(-c6cccc(N)c6)nc5c4)ccc3o2)c1,2,-5,73*,-10,9,40
CCn1c2ccccc2c2cc(/C=N/NC(=O)c3ccncc3)ccc21,3,11,62*,-10,-24,34
N#Cc1c(N)n(C2OC(CO)C(O)C2O)c2ncnc(N)c12 (stereo not drawn),7,71*,96*,89*,-62*,·
O=C(Nc1ccc2nc(-c3ccco3)c(-c3ccco3)nc2c1)N1CCCCCC1,·,·,·,·,·,18
CCOc1ccc(N2C(=O)CC(SC(=NC)Nc3ccc4c(c3)OCO4)C2=O)cc1 (stereo not drawn),-1,8,22,5,1,29
CCOc1ccc(N2CC(C(=O)NCc3ccc4c(c3)OCO4)CC2=O)cc1 (stereo not drawn),-5,2,1,-10,2,9
SMILES,ABHD5 PLIN5 PPI,HIF-2a block,Peg3 prom inh,CF NFkB block,KKLEB tox,Mdm2 MdmX PPI
O=C(NC1CC1)c1ccc2sc([C@@H]3O[C@H](CO)[C@H](O)[C@H](O)[C@H]3O)nc2c1,2,12,3,-13,6,·
C/C(=N\Nc1ccccc1[N+](=O)[O-])c1ccccc1O,7,-288,-299,-14,0,-110
CC(=O)N1c2ccc(Cl)cc2C2C=CCC2C1c1cccc2ccccc12 (stereo not drawn),1,17,66*,35,-18,·
O=c1c2ccccc2sn1-c1cccc(Cl)c1,-7,-188,-42,60*,-2,·
CN(C)CCCNc1nc2cc(-c3cccc(C(F)(F)F)c3)sc2c(=O)n1C,3,-50,96*,-13,-5,·
CCc1c(C)nc(SCC(=O)c2cccs2)c(C#N)c1C,2,-313,-280,-38,8,-102
CCOc1ncccc1C(=O)OCC(=O)NCc1ccccc1,7,4,-2,-14,3,-16
CC(C)(C)NC(=O)C(c1ccncc1)N(Cc1cccs1)C(=O)Cn1nnc(-c2cccs2)n1 (stereo not drawn),-3,20,63*,5,-4,32
Cc1cccc(C)c1OCC(O)CN1CCC(CN2C(=O)c3cccc4cccc(c34)C2=O)CC1 (stereo not drawn),4,29,55*,-11,-13,44
O=S1(=O)N[C@H](Cc2ccccc2)COc2cccc(N3CCSCC3)c21,1,13,·,·,·,·
N#Cc1c(N2CCOCC2)nc(-c2ccco2)c2c1CCCC2,23*,11,3,21,-20,15
Fc1ccc(C[n+]2csc3ccccc32)cc1,54*,-4,-4,-8,16,-36
COc1ccc(OC)c(NC(=O)C2(C)CCN2C(=O)Cc2ccc(Cl)cc2Cl)c1 (stereo not drawn),4,12,7,17,-22,·
NC(Cc1ccc(C(F)(F)F)cc1)c1csc(NC(=O)Nc2ccccc2Oc2ccccc2)n1 (stereo not drawn),-10,19,98*,15,-22,·
Cc1ccc(Nc2nc(N)c3ccccc3n2)cc1Cl,3,-106,-87,1,-46,-208
Cc1ccc2cc(C#N)c(N3CCCN(C(=S)NCCCN(C)C)CC3)nc2c1,3,4,19,5,-7,20
Cc1ccc(-n2cc(CNCCCn3cccn3)c(-c3cccc(C)c3)n2)cc1,13,-32,85*,17,-27,44
CC1(C(=O)NS(=O)(=O)C2CC2)CCCN(C(=O)Cc2ccc3ccccc3c2)C1 (stereo not drawn),-3,3,10,15,-5,·
O=C1/C(=C/c2ccc(S(=O)(=O)O)cc2S(=O)(=O)O)CCc2ccccc21,4,8,·,·,·,·
